Assay results from ChEMBL document CHEMBL3988442, “University of Dundee, Small-Polar-MMV Screening Library” (2021).

Biological target: AMP-activated protein kinase, AMPK (Homo sapiens) (UniProt P54646+O43741+P54619+Q9UGJ0+Q9Y478+Q13131+Q9UGI9)
Test: AMP-dependent Kinase enzyme assay. An in vitro enzyme assay that detects ADP turnover that is directly proportional to AMPK activity. This uses naive AMPK that is activated during the assay with MK-8722
Format: functional
Set-up: scale not given: direction of the effect not stated beside the values
Conditions: 30 µM

SMILES	Percent Effect [%]
CCCNCC1(O)CCCN(Cc2cccc(C)c2)C1=O (stereo not given)	3.08
COCCC1(CO)CCCN(Cc2ccc(F)c(C)c2)C1 (stereo not given)	-3.75
Cn1cc(C(=O)N[C@@H]2CN(Cc3cccs3)[C@@H]3CCCO[C@@H]32)cn1	-3.04
Cn1ccnc1-c1cccc(NC(=O)NCCCO)c1	-4.42
CC(C)(C)NC(=O)CNC(=O)CCc1ccccc1Br	-5.91
c1ccc(CN2CCCC(c3nccnc3-n3ccnc3)C2)cc1 (stereo not given)	4.45
COc1ccc2nnc(CCCC(=O)NCCC3=CCCCC3)n2n1	-1.46
Cc1cnn(CC2CN(Cc3nc(N)c4ccccc4n3)CCO2)c1 (stereo not given)	-1.66
O=C(c1ccccn1)N1CCc2nc(-c3cnccn3)nc(O)c2C1	8.6
NCC(c1ccccc1)N1CCc2sccc2C1 (stereo not given)	-9.46
Cc1cc(C(=O)N2Cc3ccccc3OC3(CCOCC3)C2)nc(N)n1	1.22
CC1=Nc2c(c(=O)[nH]n2C(C)C)C(c2ccccc2)S1 (stereo not given)	12.2
FC(F)(F)c1cc(N2CCc3ncnc(NC4CC4)c3CC2)ncn1	11.7
O=C(Nc1ccc(F)cc1F)Nc1c[nH]c(=O)[nH]c1=O	5.76
Cn1c(Cn2cccn2)nnc1C1CCN(Cc2cccnc2N)CC1	-1.91
Cc1ccc(C2CSCCN2C(=O)C2=CCCC2)o1 (stereo not given)	-2.27
COC(=O)c1cccc(C(=O)N2CCN(c3cccc(C)c3C)CC2)n1	-2.32
NS(=O)(=O)N1CCc2ccc(NC(=O)Cc3ccc(F)cc3)cc21	-2.62
COc1ccccc1C1CNC(=O)c2nc(-c3cnn(C)c3)[nH]c2C1 (stereo not given)	-0.668
O=C1NCCN1C1CCN(Cc2nc(-c3ccoc3)no2)CC1	2.43

SMILES	Percent Effect [%]
Cc1ccc(N2CC3(COCCN(Cc4nccs4)C3)OCC2=O)s1 (stereo not given)	-1.49
CCOCCCn1c(NC(=O)c2cnn(C)c2)nc2ccccc21	2.7
CCn1nnc2cc(C(=O)N3CCCC3Cn3cc(C)cn3)ccc21 (stereo not given)	-2.65
CN(C)CC1CSCCCN1C(=O)c1ccc(C(C)(C)C)cc1 (stereo not given)	2.24
CS(=O)(=O)CC(=O)N1C[C@H]2CCC[C@@]2(COCc2ccccn2)C1	-3.2
COc1ccccc1CN(C)C(=O)c1cc(CN2CCC(O)CC2)on1	26.1
COCC(O)CNC(=O)c1coc(COc2ccc3sc(C)nc3c2)n1 (stereo not given)	3.03
CCc1n[nH]c(C2CN(Cc3nccn3CC)CCO2)n1 (stereo not given)	-2.5
COc1ccc(-n2ccc(C(=O)N3CCN(C)CC3C)n2)cc1 (stereo not given)	5.54
c1ccc(-c2noc(CNC3CCc4ncnn4C3)n2)nc1 (stereo not given)	-0.412
Cc1cc(=O)n2ncnc2n1CC(O)c1cc(F)ccc1F (stereo not given)	1.21
CSc1ccc(C(CNC(=O)C2CC2)N2CCc3sccc3C2)cc1 (stereo not given)	1.69
CS(=O)(=O)NC[C@H]1OC[C@@H]2CCN(Cc3ccc(F)cc3)C[C@@H]21	2.13
COc1ccc(CNC(=O)CNc2cc3c(cc2Cl)OCCCO3)cc1	2.47
CCOCCOc1ccccc1C(=O)N1CCCC(c2ncc[nH]2)C1 (stereo not given)	11.4
CC(O)CN1CCN(C(=O)c2cc3ccccc3c(=O)[nH]2)CC1 (stereo not given)	5.31
CCN1CCC(NC(=O)CN2CCCC2Cn2nc(C)cc2C)CC1 (stereo not given)	-2.56
CCc1ccc(OCC(O)CN2CCN(S(C)(=O)=O)CC2)cc1 (stereo not given)	3.94
O=C1CCCN1CC1CN(C(=O)CC2CCCC2)Cc2nccn2C1 (stereo not given)	4.17
Cc1nc(C2CCN(C(=O)c3cccnc3)CC2)c2sccn12	6.93

Biological target: Sialic acid-binding Ig-like lectin 9 (Homo sapiens) (UniProt Q9Y336)
Sequence (Q9Y336 whole entry): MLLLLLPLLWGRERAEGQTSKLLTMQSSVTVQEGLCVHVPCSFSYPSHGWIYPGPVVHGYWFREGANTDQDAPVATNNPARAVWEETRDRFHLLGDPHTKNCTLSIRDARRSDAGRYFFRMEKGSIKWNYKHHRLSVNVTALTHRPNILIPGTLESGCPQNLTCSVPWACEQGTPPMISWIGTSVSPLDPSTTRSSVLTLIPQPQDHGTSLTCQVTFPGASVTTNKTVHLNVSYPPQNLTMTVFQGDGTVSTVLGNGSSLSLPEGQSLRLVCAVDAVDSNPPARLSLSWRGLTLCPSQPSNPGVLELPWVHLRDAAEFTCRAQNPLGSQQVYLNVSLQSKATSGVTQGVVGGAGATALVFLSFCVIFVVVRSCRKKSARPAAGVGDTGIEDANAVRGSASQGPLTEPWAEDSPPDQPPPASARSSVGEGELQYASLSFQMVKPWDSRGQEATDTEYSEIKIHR
Test: Hs-Siglec9 ALPHAscreen SOP 20170721
Set-up: scale not given: direction of the effect not stated beside the values
Conditions: 10 µM

SMILES	Percent Effect [%]
CCCNCC1(O)CCCN(Cc2cccc(C)c2)C1=O (stereo not given)	-2.93
COCCC1(CO)CCCN(Cc2ccc(F)c(C)c2)C1 (stereo not given)	-6.12
Cn1cc(C(=O)N[C@@H]2CN(Cc3cccs3)[C@@H]3CCCO[C@@H]32)cn1	-0.505
Cn1ccnc1-c1cccc(NC(=O)NCCCO)c1	2.52
CC(C)(C)NC(=O)CNC(=O)CCc1ccccc1Br	3.62
c1ccc(CN2CCCC(c3nccnc3-n3ccnc3)C2)cc1 (stereo not given)	-1.75
COc1ccc2nnc(CCCC(=O)NCCC3=CCCCC3)n2n1	-0.0396
Cc1cnn(CC2CN(Cc3nc(N)c4ccccc4n3)CCO2)c1 (stereo not given)	-10
O=C(c1ccccn1)N1CCc2nc(-c3cnccn3)nc(O)c2C1	0.354
NCC(c1ccccc1)N1CCc2sccc2C1 (stereo not given)	-3.01
Cc1cc(C(=O)N2Cc3ccccc3OC3(CCOCC3)C2)nc(N)n1	-2.77
CC1=Nc2c(c(=O)[nH]n2C(C)C)C(c2ccccc2)S1 (stereo not given)	5.15
FC(F)(F)c1cc(N2CCc3ncnc(NC4CC4)c3CC2)ncn1	-4.57
O=C(Nc1ccc(F)cc1F)Nc1c[nH]c(=O)[nH]c1=O	-2.96
Cn1c(Cn2cccn2)nnc1C1CCN(Cc2cccnc2N)CC1	-4.65
Cc1ccc(C2CSCCN2C(=O)C2=CCCC2)o1 (stereo not given)	26.9
COC(=O)c1cccc(C(=O)N2CCN(c3cccc(C)c3C)CC2)n1	0.218
NS(=O)(=O)N1CCc2ccc(NC(=O)Cc3ccc(F)cc3)cc21	3.78
COc1ccccc1C1CNC(=O)c2nc(-c3cnn(C)c3)[nH]c2C1 (stereo not given)	22.2
O=C1NCCN1C1CCN(Cc2nc(-c3ccoc3)no2)CC1	5.09

SMILES	Percent Effect [%]
Cc1ccc(N2CC3(COCCN(Cc4nccs4)C3)OCC2=O)s1 (stereo not given)	-11.2
CCOCCCn1c(NC(=O)c2cnn(C)c2)nc2ccccc21	15
CCn1nnc2cc(C(=O)N3CCCC3Cn3cc(C)cn3)ccc21 (stereo not given)	3.15
CN(C)CC1CSCCCN1C(=O)c1ccc(C(C)(C)C)cc1 (stereo not given)	1.48
CS(=O)(=O)CC(=O)N1C[C@H]2CCC[C@@]2(COCc2ccccn2)C1	0.525
COc1ccccc1CN(C)C(=O)c1cc(CN2CCC(O)CC2)on1	19.3
COCC(O)CNC(=O)c1coc(COc2ccc3sc(C)nc3c2)n1 (stereo not given)	0.244
CCc1n[nH]c(C2CN(Cc3nccn3CC)CCO2)n1 (stereo not given)	-14.5
COc1ccc(-n2ccc(C(=O)N3CCN(C)CC3C)n2)cc1 (stereo not given)	7.32
c1ccc(-c2noc(CNC3CCc4ncnn4C3)n2)nc1 (stereo not given)	1.92
Cc1cc(=O)n2ncnc2n1CC(O)c1cc(F)ccc1F (stereo not given)	-4.45
CSc1ccc(C(CNC(=O)C2CC2)N2CCc3sccc3C2)cc1 (stereo not given)	-0.599
CS(=O)(=O)NC[C@H]1OC[C@@H]2CCN(Cc3ccc(F)cc3)C[C@@H]21	-0.611
COc1ccc(CNC(=O)CNc2cc3c(cc2Cl)OCCCO3)cc1	-4.48
CCOCCOc1ccccc1C(=O)N1CCCC(c2ncc[nH]2)C1 (stereo not given)	0.341
CC(O)CN1CCN(C(=O)c2cc3ccccc3c(=O)[nH]2)CC1 (stereo not given)	-2.11
CCN1CCC(NC(=O)CN2CCCC2Cn2nc(C)cc2C)CC1 (stereo not given)	6.76
CCc1ccc(OCC(O)CN2CCN(S(C)(=O)=O)CC2)cc1 (stereo not given)	-12.9
O=C1CCCN1CC1CN(C(=O)CC2CCCC2)Cc2nccn2C1 (stereo not given)	6.88
Cc1nc(C2CCN(C(=O)c3cccnc3)CC2)c2sccn12	4.07
